In the library only some 2.4% were active in any assay of this set; here they are far more common.
ALOX12 inh: inhibitors of human 12S-lipoxygenase ALOX12; Potency, µM (series often up to 108 µM), actives largely listed as inhibitors; P18054; AID 1671190; hit rate 1.1% among 580,000; purified 12hLO, xylenol orange hydroperoxide absorbance; active = well fitted curve in the direction sought with a large enough effect; inconclusive = small, poorly fitted or top-dose-only effect, or another doubt; inactive = no such curve, though single readings can be large; an effect the other way counts as inactive or inconclusive
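Hydroperoxide product was detected by ferrous iron/xylenol orange as the 573 to 405 nm absorbance ratio. Arachidonic acid at 40 uM (final) was turned over for 30 min at room temperature by 150 nM human 12hLO, pH 7.0 Hepes buffer, after 15 min compound preincubation.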
Rango complex inh: inhibitors of Rango-importin beta complex formation; Q14974; Rango CFP/YFP FRET sensor + importin beta, 45 min; Potency, µM (series often up to 92.2 µM); hit rate 0.031% among 340,000; also: nearly all actives have a fitted effect of over 15% in size
Target sequence (Q14974 whole entry, looked up): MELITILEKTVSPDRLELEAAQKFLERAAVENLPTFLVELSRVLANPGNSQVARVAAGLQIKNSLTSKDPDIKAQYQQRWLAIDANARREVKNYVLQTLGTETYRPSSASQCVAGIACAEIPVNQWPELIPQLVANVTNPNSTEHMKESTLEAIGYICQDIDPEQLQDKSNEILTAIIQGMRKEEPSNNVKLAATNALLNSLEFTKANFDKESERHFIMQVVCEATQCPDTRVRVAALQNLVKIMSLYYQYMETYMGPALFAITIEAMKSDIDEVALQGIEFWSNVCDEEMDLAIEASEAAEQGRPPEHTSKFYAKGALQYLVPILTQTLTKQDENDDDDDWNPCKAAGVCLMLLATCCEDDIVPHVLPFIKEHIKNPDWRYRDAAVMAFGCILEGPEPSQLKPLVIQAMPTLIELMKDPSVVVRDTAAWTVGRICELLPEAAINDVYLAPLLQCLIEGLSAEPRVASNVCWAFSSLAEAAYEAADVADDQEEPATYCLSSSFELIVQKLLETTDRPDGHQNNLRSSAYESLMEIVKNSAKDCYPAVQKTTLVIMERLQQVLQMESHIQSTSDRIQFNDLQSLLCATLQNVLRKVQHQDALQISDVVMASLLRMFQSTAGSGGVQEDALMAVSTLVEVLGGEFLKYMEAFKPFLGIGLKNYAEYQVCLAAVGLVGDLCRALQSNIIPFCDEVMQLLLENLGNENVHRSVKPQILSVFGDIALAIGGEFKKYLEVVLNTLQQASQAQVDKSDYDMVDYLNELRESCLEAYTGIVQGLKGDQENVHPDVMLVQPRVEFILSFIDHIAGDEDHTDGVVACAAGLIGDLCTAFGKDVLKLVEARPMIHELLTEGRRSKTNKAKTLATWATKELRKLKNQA
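Inhibition scored from the CFP 486 nm/YFP 530 nm FRET ratio 45 min after adding 0.125 microM importin beta to 50 nM Rango biosensor preincubated 5 min with compound (room temperature, PBS with DTT, Tween-20, BSA). No-importin wells as positive control.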
TDP1 inh: TDP1 (human) enzyme inhibition; recombinant TDP1, AlphaScreen DNA substrate cleavage; Potency, µM (doses to about 130 µM), hits mostly inhibitors; hit rate 0.28% among 350,000; active = well fitted curve in the direction sought with a large enough effect; inconclusive = small, poorly fitted or top-dose-only effect, or another doubt; inactive = no such curve, though single readings can be large; an effect the other way counts as inactive or inconclusive; also: nearly all actives have a fitted effect of over 40% in size
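Compounds were preincubated with Tdp1 (1 nM final) for 15 min at room temperature before substrate (15 nM final) started a 5 min reaction; beads (10 ug/ml final) were then added for 10 min before AlphaScreen detection.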
PTAP TSG101 blk: blocks PTAP/TSG101 interaction to inhibit HIV-1 budding; Q99816; Fluorescence polarization, FITC-PTAP peptide / Tsg101 binding; Potency, µM (top dose mostly 115 µM), most hits filed as inhibitors; 340,000 tested, under 10 active; active = well fitted inhibition curve with a large enough effect in the main read-out, with a control signal flat, not every such curve was filed as active; inconclusive = small, poorly fitted or top-dose-only effect, or effect the other way, or a change in a side signal; inactive = no such curve, though single readings can be large or run the other way
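FP read-out: FITC-PTAP peptide, 50 nM final, binding Tsg101 binding domain, 10 uM final; 20 min, r.t.; 10 mM HEPES pH 7.5, 0.15 M NaCl, 0.01% Tween 20, 3 mM EDTA, 0.1 mM TCEP.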
ClpP mod: qHTS Assay for Activators of ClpP | ATP-dependent Clp protease proteolytic subunit (Bacillus subtilis (strain 168)), P80244 | purified B. subtilis ClpP, FRET peptide cleavage, 20 min | Potency, µM (highest dose often 57.5 µM) | hit rate 1.9% among 340,000; active = well fitted falling curve with a large enough effect; inconclusive = small, poorly fitted or top-dose-only effect; inactive = no such curve, though single readings can be large or run the other way; also: the source files actives as falling curves though it sought activators and does not explain the sign; nearly all actives have a fitted effect of over 65% in size
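Purified B. subtilis ClpP, 10 microg/mL final in Tris/HCl pH8 with KCl, BSA, glycerol and Tween-20, cleaved an Abz/nitrotyrosine-quenched decapeptide. Fluorescence (ex 320, em 430) was read at 0 and 20 min at room temperature. Delta was normalized to 5.8 microM ADEP and DMSO/no-enzyme controls.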
Rango release inh: inhibition of RanGTP-driven Rango-importin beta dissociation; Biochemical FRET Rango-importin beta, RanGTP-induced dissociation; hit rate 0.071% among 340,000; Potency, µM (highest dose often 46.1 µM); O95149+P62826; also: nearly all actives have a fitted effect of over 45% in size
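Quantitative HTS using a FRET biosensor: 0.1 uM Rango, 0.25 uM importin beta, 0.6 uM Ran, 2 mM GTP, 0.2 uM RCC1 final, PBS with DTT, Tween-20 and BSA. Post-read taken 45 min after Ran addition.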
Numbers stand for hits; n = inactive; u = inconclusive; x = not tested or not shown; [ ] = dose if it differs, or a comment. Unless noted, calls follow the shape of the full dose curve.

SMILES | ALOX12 inh | Rango complex inh | TDP1 inh | PTAP TSG101 blk | ClpP mod | Rango release inh
COCC(=O)NC[C@@H]1C=C(C)[C@H](CC(=O)N2CCN(C)CC2)C[C@H]1C(C)C | n | x | x | x | x | x
O=C(c1ccccc1)N1CCn2c(nnc2-c2ccccc2)C1 | n | x | x | x | x | x
Cc1ccc(C(C)C)c(OCC(=O)Nc2cccc(NC(=O)c3ccco3)c2)c1 | n | x | n[12.3 µM] | x | n | x
CCc1ccc(-n2nc(CO)c(C(=O)NCCOC)n2)cc1 | n | x | n | x | 13µM | x
CC(C)COc1ccc(-c2nn(-c3ccccc3)cc2/C=C2/SC(=S)N(CC(=O)O)C2=O)cc1 | 45µM | n | x | n | n | n
O=C1CN(C(=O)/C=C/c2cccc(Cl)c2)c2ccccc2N1 | u | n | n | n | x | n
COc1ccc(C(C)=O)cc1COC(=O)C1(c2ccc(Cl)cc2)CC1 | n | x | x | x | x | x
COc1ccccc1-c1c(C#N)c(N)nc2c1CCc1ccccc1-2 | u | n | n | n | 1.8µM | n
Cc1cc(C)c2oc(-c3ccc(C)c(NC(=O)/C=C/c4ccco4)c3)nc2c1 | 50µM | x | n | x | n | x
NCC(=O)N1Cc2ccccc2CC2(CCCN(CC3CCCC3)C2)C1 (configuration not stated) | n[6.33 µM] | x | x | x | x | x
CCOc1ccccc1C1NC(=O)c2ccccc2N1 (configuration not stated) | n | n | x | n | 22µM | n
CC(=O)c1ccc(N2CCN(CC(O)COC(c3ccccc3)c3ccccc3)CC2)cc1 (configuration not stated) | u | n | n | n | x | n
Clc1ccc(OCCCCN2CCCCC2)cc1 | x | n | x | n | x | n
O=C(O)C1C2C=CC(CC2)C1C(=O)O (configuration not stated) | n | n | 10µM | n | n | n
COc1ccc(C(=O)NC(=S)Nc2ccccc2N2CCCCC2)cc1[N+](=O)[O-] | 40µM | n | n | n | n | n
COc1cc(COc2ccc3c(C)c(Cc4ccccc4)c(=O)oc3c2)cc(OC)c1OC | n | n | n | n | n | n
CC(C)c1ccc(NC(=S)NN2C(C)CCCC2C)cc1 (configuration not stated) | 28.2µM | n | n | n | x | n
Oc1ccc2ccccc2c1CN1CCN(c2ccccc2F)CC1 | 44.7µM | n | n | n | 11.2µM | n
NC(=O)c1oc2ccccc2c1NC(=O)c1nc2ccccc2s1 | n | n | 79µM | n | n | n
O=C(c1ccc(Cl)c(S(=O)(=O)N2CCOCC2)c1)N1CCOCC1 | n | n | n[0.0935 µM] | n | 32µM | n
Cc1c(C(=O)OCC(=O)N2CCCC(C)C2)oc2ccccc12 (configuration not stated) | u | u | n | n | x | u
C[N+]1(CCCCCCCCCCCCCO)CCCC1 | 28.2µM | x | x | x | x | x
O=C(NC1CCCC1)c1cnn2c(C(F)(F)F)cc(-c3ccco3)nc12 | u | u | n | x | n | u
COc1ccc2[nH]c(C(=O)NC(C)C(=O)Nc3nc(C)cs3)cc2c1OC (configuration not stated) | n | x | x | x | x | x
S=C(NCCNc1c(Cl)c(Cl)c(Cl)c(Cl)c1Cl)Nc1ccccc1 | 13µM | x | x | x | x | x
SMILES | ALOX12 inh | Rango complex inh | TDP1 inh | PTAP TSG101 blk | ClpP mod | Rango release inh
O=C(NC(=S)Nc1ccc(N2CCCCC2)c(Cl)c1)c1ccc2c(c1)OCCO2 | 22µM | n | n | n | n | n
O=S(=O)(c1ccc2ccccc2c1)N1CCN(S(=O)(=O)c2c(F)cccc2F)CC1 | n | n | n | n | x | n
CC(C)NC(=O)c1nnc2n1CCN(Cc1ccc(Cl)c(F)c1)C2 | n | x | x | x | x | x
Cc1cccc(NC(=S)/N=C(\N)Nc2nc(C)c3cc(C)ccc3n2)c1 | 39.8µM | n | n | n | n | n
COc1ccc2c(c1)OCC(C(=O)NCc1csc(N3CCCC3)n1)C2 (configuration not stated) | n | x | x | x | x | x
Cc1cccc(N2CCN(CC(=O)NCC3CCCCC3)CC2)c1C | 0.89µM | n | n | n | n | n
CC(NC(=O)c1sc2cc([N+](=O)[O-])ccc2c1Cl)C(C)(C)C (configuration not stated) | 32µM | n | n | n | n | n
CN1C(=S)SC(N(O)C(=O)Nc2cccc3ccccc23)C1(C)C (configuration not stated) | u | n | n | n | 32µM | n
CCOC(=O)C(=CNc1nc(-c2ccccc2)c(C(=O)Nc2ccc(-c3ccccc3)cc2)s1)C(=O)OCC | n | n | n | n | 13µM | n
COc1ccc([N+](=O)[O-])cc1NC(=O)c1ccccc1SC | n | n | n | n | 28.2µM | n
S=C(NCCCNC(=S)Nc1ccccc1)Nc1ccccc1 | u | n | n | n | n | n
CN1/C(=C\C(=S)NC(=O)c2ccccc2Cl)C(C)(C)c2ccccc21 | 25µM | u | n | n | n | u
CCOC(=O)Cn1nc(/C=C/c2ccc(C)cc2)ccc1=O | n | n | n | n | 32µM | n
CC1(C(=O)NC2CC2)CCc2cnc(Nc3ccccc3)nc21 (configuration not stated) | n | x | x | x | x | x
COc1cc(OC)cc(-c2nnc(Nc3nc4c(F)cccc4s3)o2)c1 | n | n | n | n | u | n
Cc1[nH]cnc1-c1nccn1CC(CO)Cc1cccs1 (configuration not stated) | n | x | x | x | x | x
O=C(NC1CC1)c1sc2cc([N+](=O)[O-])ccc2c1Cl | n | n | n | n | n | n
C[N+]1(CCCCC[N+]2(C)CCCC2)CCCC1 | x | x | n | x | x | x
Cc1cnc(-c2nnc(N(C)C(=O)C3CCOC3)s2)cn1 (configuration not stated) | n | n | n | n | 28.2µM | n
COc1ccc(-c2ccc(CCC(=O)O)n2CC(C)C)cc1 | u | u | n | n | 32µM | u
CC(=O)N1N=C(c2ccc(Br)cc2)OC1(C)CC(=O)Nc1ccccc1 (configuration not stated) | u | n | n | n | 25.1µM | n
COC(=O)Cc1[nH]nc2c1C(C1C=CCCC1)C(C#N)=C(N)O2 (configuration not stated) | n | n | n | n | 7.1µM | n
CCCNC(=O)N1CCN(C(=O)N2CC3CC(C2)[C@H]2CCCC(=O)N2C3)CC1 (some centres not stated) | n | x | x | x | x | x
Cc1ccc2nc(CO[C@H]3CN(CC(C)(C)C)C[C@H]3F)[nH]c2c1 | n | x | x | x | x | x
CCc1nc2c(c(-c3ccc(Cl)cc3)n1)CN([S+](=O)([O-])c1c(C)noc1C)CC2 | n | x | x | x | x | x
O=C(Nc1ccc(F)c(Cl)c1)Nc1csc2ccccc12 | u | u | x | n | x | n
COc1cccc(CC(=O)N2CCC3(CC2)CC(Cc2nc(-c4cccnc4)no2)CCO3)c1 (configuration not stated) | n | x | x | x | x | x
Cc1nnc(SCCN2CCOCC2)c2nn(-c3ccccc3F)c(C)c12 | n | n | n | n | 14µM | n
O=C(c1ccccc1Cl)N1CCC(c2nn(-c3ccc(Cl)cc3)c(=O)[nH]2)CC1 | 35µM | x | x | x | x | x

Screening results deposited in PubChem BioAssay by National Center for Advancing Translational Sciences (NCATS).
